# Source: PubChem (National Center for Advancing Translational Sciences (NCATS))
# A selection: hits, their analogues and other compounds. The true share with any hit is near 2.9%.
# D3 antag – antagonists of human D3 dopamine receptor. D3R cells, DiscoveRx beta-arrestin luminescence, antagonist mode; active compounds read low. max response, negative = inhibition, %. actives 2.5% (n = 360,000). AID 652054; in the data active = max response below about -50%; inconclusive = no clear call, values can overlap the other calls; also: % is scaled to controls: 0 for no effect and ±100 for the full control effect
# Target sequence (P35462 whole entry, looked up): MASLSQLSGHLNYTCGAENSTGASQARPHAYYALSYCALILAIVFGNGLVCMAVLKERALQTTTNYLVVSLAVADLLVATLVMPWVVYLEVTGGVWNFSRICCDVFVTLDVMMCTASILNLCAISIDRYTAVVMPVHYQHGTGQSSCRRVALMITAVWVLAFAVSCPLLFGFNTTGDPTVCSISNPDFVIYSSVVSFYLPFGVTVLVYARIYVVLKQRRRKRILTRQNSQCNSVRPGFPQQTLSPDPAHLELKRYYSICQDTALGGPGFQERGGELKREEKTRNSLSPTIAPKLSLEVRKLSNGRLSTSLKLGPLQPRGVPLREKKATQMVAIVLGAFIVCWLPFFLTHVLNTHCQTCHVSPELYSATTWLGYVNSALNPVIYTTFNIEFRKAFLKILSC
#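 Cells plated overnight at 1500 cells/well, then exposed to library compounds with dopamine controls for 90 minutes at 37 degrees C. DiscoveRx reagent added for 30–60 minutes at room temperature; luminescence read, quantitative HTS format.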
# a7 integrin act – integrin-mediated muscular dystrophy alleviation activation; alpha7betagal myoblasts, beta-gal FDG fluorescence, 48 h; Potency, µM (highest dose often 38.3 µM), for inactives: at the highest dose activation, hits mostly activators; actives 0.064% (n = 350,000); AID 624291; active = well fitted activation curve with a large enough effect; inconclusive = small, poorly fitted or top-dose-only effect; inactive = no such curve, though single readings can be large or run the other way;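 also: potency is read from the fitted curve at half-maximal effect; 100% = response of the positive control SU9516; nearly all actives have a fitted effect of over 60% in size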
#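 Alpha7betagal+/- myoblasts (passage 13) were plated 16-24 hr, then exposed to compounds (1:260 dilution of DMSO stock) for 48 hours at 37C. After MPER lysis, β-galactosidase reporter activity was read as FDG fluorescence (ex 480/em 540) after 30 minutes.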
# D3 ag – activates the human D3 dopamine receptor | P35462 | D3R DiscoveRx beta-arrestin cells, luminescence, 90 min | max activation, % | actives 0.58% (n = 410,000) | AID 652048; in the data active = max activation above about 30%; also: 0% is about no effect
#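 Agonist-mode cell screen: cells plated at 1500/well and incubated overnight at 37 °C, then exposed to library compounds for 90 min at 37 °C. Detection reagent was added for 30–60 min at room temperature, and luminescence was read.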
# The depositor's hits bear a star; u = inconclusive; x = not tested or not shown; [ ] = remark or other dose.
SMILES,D3 antag,a7 integrin act,D3 ag
CCC(=O)Nc1ccc(N2CCN(Cc3ccccc3F)CC2)cc1,u,-5.5%,-2.6
COc1ccc(CCNC(=O)c2cnc3ccccn3c2=O)cc1,12.5,27.2%,5.5
O=C(O)c1[nH]c(-c2ccccc2)c2c1C(=O)N(C1CC1)C2=O,6.1,x,4.1
CC1(C(=O)NC2CCCCC2)CCC(=O)N1C1CCN(Cc2ccccc2)CC1 (stereo unspecified),7.9,x,6.4
Oc1cccc2ccc(/C=C/c3cccs3)nc12,-57.2*,-53.3%,-53.3
OC(c1ccc(F)cc1)c1ncc(-c2ccc(Oc3ccccc3)cc2)[nH]1 (stereo unspecified),48.6,x,5.7
O=C(Cn1nc(Cc2cccnc2)c2ccccc2c1=O)Nc1ccc(F)c(Cl)c1,x,x,38.9*
O=C(NC1CCN(Cc2ccccc2)C1)c1cccc(S(=O)(=O)N2CCOCC2)c1 (stereo unspecified),u,1.5%,-28.5
CC1(C(=O)Nc2ccc(Cl)c(Cl)c2)CCN1C(=O)CC(c1ccccc1)c1ccccc1 (stereo unspecified),-19.1,x,-8.0
CC(CCN1CCN(c2ccccc2)CC1)c1ccccc1 (stereo unspecified),-102.3*,7.0%,-13.3
CCN(CC)S(=O)(=O)N1CCC(C(=O)NCc2ccc3c(c2)OCO3)CC1,5.9,-5.5%,5.6
COC(=O)c1ccc(CSc2n[nH]c(=S)s2)o1,58.4,-6.4%,-7.0
CN(C)CC1CC/C(=C\c2ccc(O)cc2)C1=O (stereo unspecified),-61.4*,-58.6%,-14.3
COc1cc2oc(=O)cc(CN3CCN(C(C)=O)CC3)c2cc1Cl,-23.7,x,-5.6
CC(=O)NC1C(OCc2ccccc2)OC(CO)C(OC(C)=O)C1OC(C)=O (stereo unspecified),1.5,4.4%,1.8
COc1ccccc1N(C(=O)Cn1nnc(-c2ccc(C)o2)n1)C(C(=O)NC1CCCC1)c1ccncc1 (stereo unspecified),-53.1*,9.4%,-18.3
Cn1c(=O)c2c(-c3ccccc3)n(-c3cc([N+](=O)[O-])ccc3O)cc2n(C)c1=O,-50.9*,-9.0%,-6.9
CC(C)c1ccc(NC(=O)CN2CCN(c3ccccn3)CC2)cc1,-12.5,-14.7%,9.2
CC(OC(=O)c1ccccc1Br)C(=O)Nc1nc(-c2cccc([N+](=O)[O-])c2)cs1 (stereo unspecified),8.4,0.5%,11.9
N#Cc1ccccc1OCCOCCNC1CCCC1,u,-6.8%,-12.3
COC(=O)C(=O)C/C(=N/Nc1ncnc2ccccc12)c1ccc(Cl)cc1,u,10µM*,-2.6
Cc1ccc(CNC(=O)COC(=O)c2cccnc2Cl)cc1,4.9,14.5%,-5.4
Cc1ccc(S(=O)(=O)N2CCC[C@H]2C(=O)OCC(=O)c2ccc3c(c2)NC(=O)CO3)cc1,1.6,1.7%,1.8
Cc1nn(CSc2c(F)c(F)c(F)c(F)c2F)c(C)c1[N+](=O)[O-],-2.5,0.0%,2.1
COc1ccc(CCNC(=O)c2cc(-c3ccc(C)cc3)nc3n[nH]c(-c4ccccc4)c23)cc1OC,x,x,73.7*
SMILES,D3 antag,a7 integrin act,D3 ag
CN(C)c1nc(NC(C)(C)C)nc(NC(C)(C)C)n1,-23.6,-15.4%,-2.3
O=C(NNS(=O)(=O)c1ccccc1F)c1sccc1-n1cccc1,-18.7,43.7%,2.8
CC(=O)Nc1ccc(NC(=O)C(C)OC(=O)C2CCC2)cc1 (stereo unspecified),u,3.0%,-1.4
COc1ccc(CNC(=O)c2ccc(CNS(=O)(=O)c3ccc(OC)cc3)cc2)cc1,x,x,-3.3
COc1ccc(S(=O)(=O)N2CCCC(C(=O)NC3CCCC3)C2)cc1OC (stereo unspecified),5.0,-4.8%,3.7
Clc1ccc(COc2cccc(CNCc3ccncc3)c2)cc1,1.7,-28.8%,40.3*
COc1cc(C)c(S(=O)(=O)N2CCOCC2)cc1C(C)C,-88.3*,-0.9%,3.1
CCN(CC)C(=O)c1ccccc1NS(=O)(=O)c1ccc(OC)c(C(=O)N2CCOCC2)c1,-5.9,5.8%,0.0
Cc1cc(NC(=O)CS(=O)(=O)c2cn(Cc3cccc(Br)c3)c3ccccc23)no1,-8.1,x,-15.6
CN(CCNC(=O)CCCOc1cc(=O)n(C)c2ccccc12)Cc1ccccc1,-92.5*,-13.8%,-15.7
COc1cc(Cl)c(S(=O)(=O)N2CCCC2)cc1Cl,58.1,-28.0%,0.9
O=c1c2ccccc2[nH]c(=S)n1CCCN1CCN(c2ccccc2)CC1,-70.8*,10.4%,-11.3
COc1ccc(-c2ccc3c(c2)O[C@@H](CN(C)C(=O)c2ccccc2F)[C@@H](C)CN([C@@H](C)CO)S3(=O)=O)cc1,4.7,-5.5%,0.2
Cc1cc(C)n(-c2nc3ccccc3nc2Nc2cc(Cl)ccc2C)n1,x,x,2.4
Cc1ccc(C(=O)N2CCN(Cc3ccc4c(c3)OCO4)CC2)o1,-61.9*,3.4%,1.5
CCOC(=O)[C@]12CCC=C1N(Cc1ccco1)C(=O)[C@H](CC(=O)N1CCOCC1)C2,2.0,x,6.4
Clc1cccc(-c2ccc(-c3nc4ccccn4c3NCc3ccccc3)cc2)c1,21.6,-11.4%,7.9
COc1ccc(S(=O)(=O)Nc2cccnc2)cc1OC,5.7,-7.8%,1.1
CCn1cc(C(=O)N[C@H](C(=O)NCCO)C(C)C)c(=O)c2cc3c(cc21)OCO3,-15.3,0.0%,50.7*
CC(C)n1[nH]c2ccccc2c1=O,-66.0*,x,-16.2
O=S(=O)(N/N=C1/CC(c2ccccc2)Oc2ccccc21)c1ccc(Br)cc1 (stereo unspecified),22.2,32.4%[7.66 µM],0.4
CCN(CC)C(=O)Cn1nc(-c2ccc(Cl)cc2)c2ccccc2c1=O,-4.4,0.5%,0.6
COc1cc(-c2cc3nc(NCc4ccco4)ccn3n2)cc(OC)c1OC,-74.7*,x,6.1
N#C/C(=C/c1ccc(N2CCCC2)c([N+](=O)[O-])c1)c1nc2ccccc2[nH]1,u,-20.7%,-1.4
COc1ccc(OC)c(S(=O)(=O)N2CCC(n3c(C)nc4cccnc43)CC2)c1,x,x,-0.5
SMILES,D3 antag,a7 integrin act,D3 ag
COc1ccc2c(c1)c1c(c(=O)n(-c3ccccc3)c(=O)n1CC(=O)Nc1ccc(F)cc1)n2C,x,x,4.1
O=C(CCCOc1ccccc1)Nc1ccncc1,2.2,24.5%,0.2
COC(=O)CN1C(c2ccc(Cl)cc2)=Nc2ccc(Cl)cc2C1c1ccccc1 (stereo unspecified),6.2,22.5%,-2.4
O=c1c2ccccc2nnn1CSc1nnc(-c2ccc3c(c2)OCO3)o1,-11.8,-18.9%,11.0
COc1cccc(CC(=O)OCC(=O)NC(Cc2ccccc2)C(C)=O)c1 (stereo unspecified),-9.5,-4.7%,-17.5
Cc1c(C)n(C)c2ccc(C(=O)NCCCN3CCCC3)cc12,-0.3,-18.1%,2.0
O=[N+]([O-])c1c(Nc2cccc(O)c2)cc(Cl)c2nonc12,-131.2*,-67.8%,-29.3
Cc1[nH]c2c(Cl)cccc2c(=O)c1CN1CCCCCC1,-89.8*,38.0%,-14.5
Cc1ccc(C)c(N2CCN(CC3CC=CCC3)CC2)c1 (stereo unspecified),-72.9*,-1.3%,-29.0
C/C=C/c1ccc(OCCN2CCc3ccccc3C2)c(OC)c1,-75.8*,-36.3%,-20.0
O=c1oc2cc(Oc3c([N+](=O)[O-])cc(C(F)(F)F)cc3[N+](=O)[O-])ccc2c2c1CCCC2,-89.9*,-41.3%,6.5
O=S(=O)(c1ccc(OCC(O)CN2CCCCC2)cc1)N1CCOCC1 (stereo unspecified),14.6,5.9%,0.5
COc1cc(CN2CCc3ccc(NC(=O)CCc4ccccc4OC)cc3C2)ccc1O,-61.8*,-3.4%,-14.2
Cc1ccc(CCC(=O)Nc2ccccc2C(=O)O)o1,2.3,-41.2%,4.1
c1ccc(CCCN2CCOCC2)cc1,-6.5,-24.4%,-14.5
Cc1sc2ncnc(N3CCC(C(=O)NNC(=O)COc4ccc(Br)cc4)CC3)c2c1C,60.4,u,27.5
